# Pf Dd2 growth: P. falciparum Dd2 growth inhibitors, primary screen, SYBR Green fluorescence, single dose replicates; 72 h; stronger effect = lower value; activity change, % at 10 µM; 94,000 compounds, 2.3% hits; AID 1159554, 2015; in the data active = activity change below about -80%
# Tcruzi prolif: T. cruzi intracellular proliferation inhibitors, primary screen, cell-based, beta-gal Tulahuen parasites, NIH3T3 host, luminescence; T. cruzi beta-gal in NIH3T3, GalScreen luminescence, 90 h; inhibition, % at 8.34 µM; 77,000 compounds, 5.9% hits; AID 624255, 2012;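 active = mean inhibition above about 93%, with at least 55% of replicates each passing it, limit read from the data, passing the limit was not always enough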
# C diff HTS: C. difficile growth inhibitors, primary screen, HTS; 86,000 compounds, 0.25% hits; growth activity, negative = inhibition, % at 16 µg/mL (by protocol); Clostridium difficile clinical isolate growth, OD600, 24 h; stronger effect = lower value; AID 1259249, 2017;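 active = mean growth activity at or below -80% and every replicate also at or below -80%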;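 also: 0% = DMSO wells and -100% = levofloxacin 16 µg/mL wells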
# * marks the source's active call; other numbers are inactive results; · = no result given; ! = a repeat was not active. An excerpt weighted towards active compounds, which were near 6.8% of everything screened.
SMILES,Pf Dd2 growth,Tcruzi prolif,C diff HTS
C[C@@H]1CN([C@H](C)CO)C(=O)c2cccc(NC(=O)c3ccncc3)c2O[C@@H]1CN(C)Cc1ccccc1,3,35,9
CCC(=O)N1CCCCN2[C@H](CO)[C@H](c3ccc(C#CCOC)cc3)[C@H]2C1,-14,64,-2
O=C(C[C@@H]1CC[C@H]2[C@@H](COC[C@H](O)CN2Cc2ccc(Cl)cc2)O1)Nc1nccs1,-30,20,1
O=C(Nc1ccc2c(c1)[C@@H]1C[C@H](CC(=O)N3CCOCC3)O[C@H](CO)[C@@H]1O2)c1ccc2c(c1)OCO2,38,53,2
C[C@H]1CN([C@@H](C)CO)C(=O)c2cccc(N(C)C)c2O[C@H]1CN(C)Cc1ccc(C(F)(F)F)cc1,-12,33,3
COc1ccccc1C#Cc1ccc2c(c1)[C@H]1[C@H](CCN1C(=O)c1ccncc1)[C@H](CO)N2,-52,66,-100*
COCc1cn([C@@H]2C[C@@H]3O[C@@H](CO)CC[C@@H]3O[C@@H]2CCc2ccc(-c3ccc(OC)cc3)cc2)nn1,-84*,·,-8
CN1C(=O)c2cc(NC(=O)C3CCOCC3)ccc2OC[C@@H]2O[C@H](CC(=O)O)CC[C@H]21,-4,9,2
CC(C)NC(=O)Nc1cccc2c1O[C@H](CN(C)C(=O)Nc1ccc(F)cc1)[C@@H](C)CN([C@@H](C)CO)C2=O,-39,7,-5
C[C@@H]1CN([C@H](C)CO)C(=O)c2c(c3ccccc3n2C)-c2ccccc2CO[C@H]1CN(C)S(=O)(=O)c1ccc(C(F)(F)F)cc1,-89*,·,-1
COc1ccc(S(=O)(=O)Nc2ccc3c(c2)C(=O)N([C@@H](C)CO)C[C@H](C)[C@@H](CN(C)C(=O)Nc2cccc4ccccc24)O3)cc1,-45,-60,-16
C/C=C/c1cnc2c(c1)C(=O)N([C@@H](C)CO)C[C@H](C)[C@@H](CN(C)Cc1cccc(C(=O)O)c1)O2,36,·,-4
O=C(Nc1ccccc1F)N[C@H]1C=C[C@H](CC(=O)N2CCCCC2)O[C@@H]1CO,7,-4,-2
Cc1cccc(-c2ccc([C@H]3[C@@H](CO)N4CCCCN(Cc5ccncc5)C[C@H]34)cc2)c1,-51,86,-12
COc1ccc2c3c(n(C)c2c1)[C@@H](CO)N(C(=O)c1ccc(F)cc1)CC31CCN(C(=O)c2ccc(F)cc2)CC1,-86*,·,6
C[C@@H]1CN([C@@H](C)CO)C(=O)Cc2cc(NS(=O)(=O)c3cn(C)cn3)ccc2O[C@@H]1CN(C)Cc1ccc(Cl)c(Cl)c1,11,69,-12
COc1ccc(S(=O)(=O)N(C)C[C@H]2OCCCC[C@H](C)Oc3ccc(NC(=O)c4ccccc4)cc3C(=O)N([C@H](C)CO)C[C@@H]2C)cc1,-71,89,22
Cc1ccc(S(=O)(=O)Nc2cccc3c2O[C@H](CN(C)S(=O)(=O)c2ccccc2)[C@@H](C)CN([C@@H](C)CO)C3=O)cc1,2,12,1
CCCN(C)C[C@H]1Oc2ncc(C#Cc3ccccc3OC)cc2C(=O)N([C@H](C)CO)C[C@H]1C,-87*,·,3
CC(C)C#Cc1ccc2c(c1)O[C@@H](CN(C)CC1CCOCC1)[C@H](C)CN([C@@H](C)CO)S2(=O)=O,-52,86,-4
C[C@H](CO)N1C[C@H](C)[C@@H](CN(C)C(=O)Nc2ccc3c(c2)OCO3)Oc2ccc(NC(=O)CCN3CCOCC3)cc2CC1=O,1,53,2
O=C(Nc1ccc(F)cc1)N1CCCCN2[C@@H](CO)[C@@H](c3ccc(-c4ccncc4)cc3)[C@@H]2C1,-17,72,15
COCC#Cc1ccc([C@H]2[C@H](CO)N3C(=O)CN(C(=O)CN4CCOCC4)C[C@@H]23)cc1,-85*,·,2
COc1ccccc1-c1cn(CC[C@@H]2CC[C@H](NC(=O)c3cnccn3)[C@H](CO)O2)nn1,0,41,3
C[C@H]1CCCCO[C@H](CN(C)C(=O)Nc2ccc(C(F)(F)F)cc2)[C@@H](C)CN([C@@H](C)CO)C(=O)c2cc(NS(=O)(=O)c3ccc(F)cc3)ccc2O1,-82*,94,0
SMILES,Pf Dd2 growth,Tcruzi prolif,C diff HTS
CCC(=O)N1CC2(C1)CN(Cc1ccc(Cl)cc1)[C@@H](CO)c1[nH]c3cc(OC)ccc3c12,-90*,·,3
CCC(=O)N1CC2(CCN(C(=O)Nc3ccccc3F)CC2)c2c([nH]c3cc(OC)ccc23)[C@H]1CO,-90*,·,4
N#C[C@H]1[C@@H](c2ccc(C#CC3CCCCC3)cc2)[C@H](CO)N1C(=O)Nc1ccc(F)cc1,-52,·,22
C[C@@H]1CN([C@@H](C)CO)C(=O)c2cccc(NC(=O)CCCCCC(=O)Nc3ccccc3N)c2O[C@H]1CN(C)Cc1ccc2c(c1)OCO2,-88*,·,-5
Cc1ccc(S(=O)(=O)N(C)C[C@@H]2OCCCC[C@H](C)Oc3ccc(NS(=O)(=O)c4ccccc4)cc3C(=O)N([C@@H](C)CO)C[C@@H]2C)cc1,-54,110*,7
Cc1ccccc1S(=O)(=O)N1CCCCN2[C@H](CO)[C@@H](c3ccc(-c4cccnc4)cc3)[C@H]2C1,-28,39,-3
C[C@@H]1CN([C@H](C)CO)C(=O)c2cc(C3=CCCCC3)cnc2O[C@H]1CN(C)C(=O)C1CCOCC1,29,62,-4
C[C@@H]1CN([C@H](C)CO)C(=O)c2cc(NS(C)(=O)=O)ccc2O[C@@H]1CN(C)Cc1ccc(C(=O)O)cc1,39,-145,·
Cc1noc(C)c1S(=O)(=O)N(C)C[C@@H]1OCCCC[C@@H](C)Oc2ccc(NS(=O)(=O)c3ccc(Cl)cc3)cc2C(=O)N([C@@H](C)CO)C[C@H]1C,15,63,-5
O=C(C[C@@H]1CC[C@H](NC(=O)Nc2cccc(F)c2)[C@H](CO)O1)NCC1CCCCC1,12,·,4
COc1ccc(S(=O)(=O)N2CCC3(CC2)CN(Cc2ccncc2)[C@H](CO)c2[nH]c4cc(OC)ccc4c23)cc1,-88*,·,-8
C[C@@H]1CN([C@H](C)CO)C(=O)c2cccc(NS(=O)(=O)c3ccccc3)c2O[C@H]1CN(C)Cc1ccc(C(=O)Nc2ccccc2N)cc1,-78,·,0
Cc1ccc(-c2ccc3c(c2)O[C@@H](CN(C)S(C)(=O)=O)[C@H](C)CN([C@@H](C)CO)S3(=O)=O)cc1,-69,91,-9
C[C@@H]1CN([C@H](C)CO)C(=O)c2cccc(NC(=O)Nc3ccc(F)cc3)c2O[C@H]1CN(C)Cc1ccc(C(F)(F)F)cc1,-12,18,7
COc1ccccc1S(=O)(=O)N(C)C[C@@H]1OCc2ccccc2-c2c(n(C)c3ccccc23)C(=O)N([C@@H](C)CO)C[C@@H]1C,-93*,41,1
